Drawing on PubChem BioAssay (NCI), this text covers growth for twelve molecules.

Test systems include NCI-H23 lung; NCI-H226 lung; NCI-H322M lung; HOP-62 NSCLC; NCI-H460 lung; HOP-92 NSCLC; NCI-H522 lung; A549/ATCC NSCLC; 786-0 renal; COLO 205 colon.
What all share (assay): NCI-60 one-dose screen, 48 h (100 = growth as untreated, 0 = no growth, -100 = all killed)
What all share (details): 10 µM unless noted

Where “and” joins values, the source holds several entries; their conditions need not be identical. Equal entries are not always repeated. About 83,000 compounds went through this panel and 20% of them were active in at least one assay; those are over-represented in the sample as a whole.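 96-well plates, one dose, 48 hours. Percent growth reported; active if below 10.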 Calls of active or inactive are those of the source.

In the case of `COc1cccc2nc(Nc3cccc(NC(=O)c4ccc(CN5CCN(C)CC5)c(C(F)(F)F)c4)c3)ccc12`, the growth in the assay on NCI-H23 lung is -97.8% (active); with NCI-H226 lung it was -93.4% (active); in the assay on NCI-H322M lung, -100% (active); with HOP-62 NSCLC, -78.5% (active); with NCI-H460 lung it was -77.1% (active); with HOP-92 NSCLC it was -66.7% (active). Besides, the growth with NCI-H522 lung is -87% (active); with A549/ATCC NSCLC it was -70.5% (active); in the assay on 786-0 renal, -81.7% (active); in the assay with COLO 205 colon, -73.7% (active).
Consider `CN(C)CCCc1ccc(Nc2cnn(C)c(=O)c2Cl)cc1`, for which the growth in the assay with NCI-H23 lung was 98% (inactive); with NCI-H226 lung, 99% (inactive); in the assay on NCI-H322M lung, 92.9% (inactive); in the assay on HOP-62 NSCLC, 108% (inactive); in the assay with NCI-H460 lung, 103% (inactive); in the assay with HOP-92 NSCLC, 110% (inactive). Further, the growth is 96.3% (inactive) with NCI-H522 lung, 93.8% (inactive) in the assay with A549/ATCC NSCLC, 95.9% (inactive) with 786-0 renal and 118% (inactive) in the assay with COLO 205 colon.
For the molecule `CCN(C(=O)CN1C(=O)/C(=C/c2ccco2)SC1=S)C1CCS(=O)(=O)C1` (stereo not given), the growth in the assay with NCI-H23 lung was 99.9% (inactive); in the assay on NCI-H226 lung, 99.1% (inactive); in the assay with NCI-H322M lung it was 99.8% (inactive); with HOP-62 NSCLC it was 123% (inactive); with NCI-H460 lung, 101% (inactive); in the assay on HOP-92 NSCLC, 103% (inactive). The growth in the assay on NCI-H522 lung is 47.5% (inactive); in the assay with A549/ATCC NSCLC, 102% (inactive); in the assay with 786-0 renal, 101% (inactive); in the assay on COLO 205 colon, 120% (inactive).
Turning to `Cc1ccc(-c2cc(-c3ccccc3)[nH]c(=O)c2C#N)cc1`, the growth in the assay on NCI-H23 lung was 96.4% (inactive); in the assay on NCI-H226 lung, 86.8% (inactive); in the assay with NCI-H322M lung, 91.2% (inactive); with HOP-62 NSCLC, 85.3% (inactive); in the assay on NCI-H460 lung, 90.8% (inactive); in the assay on HOP-92 NSCLC it was 45.7% (inactive). Moreover, the growth in the assay on NCI-H522 lung was 74.9% (inactive); in the assay on A549/ATCC NSCLC, 77.3% (inactive); in the assay with 786-0 renal, 88.4% (inactive); in the assay on COLO 205 colon it was 124% (inactive).
With `O=S(=O)(c1nc(-c2ccc(Br)cc2)oc1-c1ccc(Cl)cc1)N1CCCC(O)C1` (stereo not given), the growth in the assay with NCI-H23 lung is 47.3% (inactive); in the assay on NCI-H226 lung it was 60.4% (inactive); in the assay with NCI-H322M lung, 78.3% (inactive); with HOP-62 NSCLC, 102% (inactive); in the assay on NCI-H460 lung it was 34.1% (inactive); in the assay with HOP-92 NSCLC, -14.5% (active). The growth was 49.2% (inactive) with NCI-H522 lung, 47.6% (inactive) with A549/ATCC NSCLC, 58.9% (inactive) with 786-0 renal and 81% (inactive) with COLO 205 colon.
On to `O=C(CCl)Nc1ccc(C(=O)/C=C/c2cc3ccccc3nc2Cl)cc1`, for which the growth is -83.6% (active) and 34.9% (inactive) in the assay on NCI-H23 lung; 12.4% (inactive) and 14.5% (inactive) in the assay with NCI-H226 lung; 22.4% (inactive) and 45.1% (inactive) in the assay on NCI-H322M lung; -8.06% (active) and 37.4% (inactive) with HOP-62 NSCLC; -53.6% (active) and 19.5% (inactive) with NCI-H460 lung; 46.9% (inactive) and 65.3% (inactive) in the assay with HOP-92 NSCLC. The growth in the assay with NCI-H522 lung is -62.9% (active) and 76.9% (inactive); in the assay with A549/ATCC NSCLC, 72.4% (inactive) and 60.8% (inactive); in the assay on 786-0 renal it was -41.7% (active) and 23.9% (inactive); with COLO 205 colon, -64.4% (active) and 72.4% (inactive).
As for `COc1cc2cc(C(=O)N3C[C@@H](CCl)c4c3cc(OC(=O)N(CCC(=O)N3CCN(C)CC3)C3CCCCC3)c3ccccc43)[nH]c2c(OC)c1OC`, the growth in the assay with NCI-H23 lung is -86.8% (active); in the assay on NCI-H226 lung, -11.1% (active); in the assay with NCI-H322M lung, -28.6% (active); in the assay on HOP-62 NSCLC it was -55.7% (active); with NCI-H460 lung it was -73.1% (active); with HOP-92 NSCLC, -71% (active). Further, the growth is -82% (active) with NCI-H522 lung, -24.1% (active) in the assay on A549/ATCC NSCLC, -96% (active) with 786-0 renal and -66.7% (active) in the assay on COLO 205 colon.
As to `O=C1NC(=S)/C(=C/c2cn(-c3ccccc3)nc2-c2ccccc2)S1`, the growth with NCI-H23 lung is 12.5% (inactive); in the assay on NCI-H226 lung, 34.1% (inactive); in the assay on NCI-H322M lung, 31.7% (inactive); in the assay with HOP-62 NSCLC, 72.6% (inactive); in the assay on NCI-H460 lung it was 9.19% (active); in the assay with HOP-92 NSCLC it was 13.7% (inactive). Besides, the growth in the assay with NCI-H522 lung was -9.92% (active); with A549/ATCC NSCLC, 17.7% (inactive); in the assay with 786-0 renal it was 20.8% (inactive); with COLO 205 colon, 33.2% (inactive).
As for `CN1CCN(C(=O)Oc2cc3c(c4ccccc24)[C@H](CCl)CN3C(=O)c2cc3cc(OCCCN4CCC4)ccc3[nH]2)[C@@H]2CSSC[C@H]21`, the growth in the assay on NCI-H23 lung is -72% (active); with NCI-H226 lung, -22.4% (active); in the assay with NCI-H322M lung, 2.48% (active); with HOP-62 NSCLC, -40.4% (active); in the assay on NCI-H460 lung it was -35.7% (active); in the assay with HOP-92 NSCLC it was -10% (active). Also, the growth in the assay on NCI-H522 lung is -51.7% (active); in the assay with A549/ATCC NSCLC it was -2.8% (active); in the assay on 786-0 renal, -89.1% (active); with COLO 205 colon, -65.5% (active).
Turning to `COc1ccc(C(=O)C[n+]2cccc3c4ccccc4ccc32)cc1`, the growth in the assay with NCI-H23 lung was 28.4% (inactive); with NCI-H226 lung it was 59.1% (inactive); in the assay with NCI-H322M lung, 68.8% (inactive); with HOP-62 NSCLC, 44.2% (inactive); with NCI-H460 lung, 19.4% (inactive); in the assay with HOP-92 NSCLC it was 12.5% (inactive). Further, the growth is 28.8% (inactive) in the assay with NCI-H522 lung, 38.2% (inactive) in the assay on A549/ATCC NSCLC, 66.9% (inactive) with 786-0 renal and 26.5% (inactive) with COLO 205 colon.
In the case of `O=C(NC(=S)N1CCN(c2ncnc3c2cnn3-c2ccccc2)CC1)c1ccc(F)cc1`, the growth was 77.5% (inactive) with NCI-H23 lung; 84.9% (inactive) with NCI-H226 lung; 75.8% (inactive) in the assay with NCI-H322M lung; 70.6% (inactive) in the assay on HOP-62 NSCLC; 43.8% (inactive) in the assay on NCI-H460 lung; 67.9% (inactive) with HOP-92 NSCLC. Also, the growth in the assay on NCI-H522 lung was 57.6% (inactive); in the assay on A549/ATCC NSCLC, 76.2% (inactive); with 786-0 renal it was 98.6% (inactive); in the assay with COLO 205 colon, 90.4% (inactive).
Take `N#Cc1c(-c2ccc(F)cc2)nc(SCc2ccccc2)nc1N1CCNCC1`: the growth in the assay on NCI-H23 lung was -90.5% (active); in the assay with NCI-H226 lung, -58.8% (active); in the assay with NCI-H322M lung, -53.7% (active); in the assay on HOP-62 NSCLC it was -78.8% (active); in the assay on NCI-H460 lung, -85.5% (active); with HOP-92 NSCLC, -92.2% (active). In addition, the growth was -81.6% (active) in the assay on NCI-H522 lung, -90.9% (active) in the assay with A549/ATCC NSCLC, -94% (active) in the assay with 786-0 renal and -66% (active) in the assay on COLO 205 colon.
